Sfp inh: inhibitors of Bacillus subtilis Sfp phosphopantetheinyl transferase; Biochemical Sfp PPTase activity, qHTS; 3.5% of 310,000 active; Q9F4F7; Potency, µM, for the others: largest response in the series, negative = inhibition, usual class: inhibitors; AID 1490;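 further: the enzyme is Sfp with the accession as filed and its product quenches rhodamine fluorescence; potency means the concentration at half of the fitted maximal effect; 0% = enzyme reaction without inhibitor and -100% = no enzyme wells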
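Buffer: 50 mM Hepes-Na pH 7.6, 10 mM MgCl2, 0.01% Nonidet P-40, 0.01% BSA. Enzyme 15 nM, pre-exposed to compound 15 min; substrates then added and fluorescence change tracked over 30 min.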
Mm-Cpn inhibitor: M. maripaludis TRiC chaperonin inhibition; purified Mm-Cpn ATPase, ADP Transcreener TR-FRET; AID 504842; Potency, µM (series often up to 76.9 µM), inactives show at the top dose activity, negative = inhibition, actives largely listed as inhibitors; 0.031% of 330,000 active; further: potency means the concentration at half of the fitted maximal effect; nearly all actives have a fitted effect of over 80% in size
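Measured: ADP formation by purified Mm-CPN. Conditions: 25 nM protein, 10 uM ATP, Tris pH 7.4 with Mg2+, K+ and DTT, 37°C for 30 min. Detection: Transcreener HTRF after 30 min at room temperature.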
CCT chaperon mod: changes cytosolic chaperonin activity; purified chaperonin ATPase assay, HTRF ADP detection, 30 min; 0.3% of 360,000 active; activity change, % (concentration not given with the values), hits read low; AID 651819; in the data active means activity change below about -30%
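TRiC (40 or 20 nM final, by batch activity) in 30 mM Tris pH 7.4, 100 mM KCl, 5 mM MgCl2, 1 mM DTT was treated with compound at 76 uM single dose, then 10 uM ATP, 30 min at 37 °C. ADP was read by HTRF Transcreener.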
G9a block: blocks human histone lysine methyltransferase G9a; AID 504332; G9a H3K9 monomethylation, AlphaScreen, 2 h; 8.8% of 350,000 active; Potency, µM (doses to about 102 µM), for the others: top-dose activity, negative = inhibition, most hits filed as inhibitors; further: potency means the concentration at half of the fitted maximal effect; nearly all actives have a fitted effect of over 75% in size
Target sequence (Q96KQ7 913-1193 limits assumed): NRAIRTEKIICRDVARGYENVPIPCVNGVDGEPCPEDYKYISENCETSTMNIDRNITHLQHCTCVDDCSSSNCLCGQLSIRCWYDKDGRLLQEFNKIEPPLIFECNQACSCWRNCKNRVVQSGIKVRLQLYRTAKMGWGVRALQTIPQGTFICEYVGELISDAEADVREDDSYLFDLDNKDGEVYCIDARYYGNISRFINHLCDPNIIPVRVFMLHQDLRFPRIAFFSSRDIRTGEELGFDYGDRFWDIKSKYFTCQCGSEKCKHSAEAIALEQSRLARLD
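Readings reflect AlphaScreen signal from monomethyl-H3K9 antibody detection. HMT at 20 nM; substrate b-H3K9 500 nM; cofactor SAM 20 uM; 2 h RT reaction; compounds tested as titrations in qHTS with 15 min preincubation.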
PLK1 PBD block: inhibitors of human PLK1 polo-box domain binding. P53350. Plk1 PBD binding of FITC phosphopeptide, fluorescence polarization. Potency, µM, for the others: max response, negative = inhibition, actives largely listed as inhibitors. 2.8% of 360,000 active. AID 720504; further: potency means the concentration at half of the fitted maximal effect; series mostly up to about 57 µM; nearly all actives have a fitted effect of over 65% in size
VDR inhibitor: inhibitors of human vitamin D receptor; P11473; VDR-SRC2-3 peptide fluorescence polarization, 2 h; Potency, µM, for inactives: max response, negative = inhibition, hits mostly inhibitors; 0.93% of 400,000 active; AID 504847; further: potency means the concentration at half of the fitted maximal effect
Target sequence (P11473 whole entry, looked up): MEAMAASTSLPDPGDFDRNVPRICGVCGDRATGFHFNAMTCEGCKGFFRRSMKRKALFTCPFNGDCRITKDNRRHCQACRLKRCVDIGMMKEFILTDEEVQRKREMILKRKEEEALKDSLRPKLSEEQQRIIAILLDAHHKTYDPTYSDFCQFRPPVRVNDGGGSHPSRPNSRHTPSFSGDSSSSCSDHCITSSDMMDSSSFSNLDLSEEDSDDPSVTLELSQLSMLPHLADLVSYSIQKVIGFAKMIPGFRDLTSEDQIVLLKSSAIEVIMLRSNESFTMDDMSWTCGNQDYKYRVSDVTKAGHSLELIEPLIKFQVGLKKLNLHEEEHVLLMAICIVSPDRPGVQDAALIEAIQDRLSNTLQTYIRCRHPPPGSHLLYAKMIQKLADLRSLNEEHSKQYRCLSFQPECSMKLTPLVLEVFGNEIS
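FP read-out; VDR + SRC2-3 coactivator peptide; 23 nl compound by pintool; 2 h RT incubation; reagents held at 4 deg C, protected from light.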
An asterisk follows results filed as active; ? = inconclusive; . = not tested or not shown; [ ] = another dose, or the depositor's remark. In the library only some 10% were active in any assay of this set; here they are far more common. Unless noted, the call rests on the fitted dose curve; in most records, active means well fitted curve in the direction sought with a large enough effect; inconclusive means small, poorly fitted or top-dose-only effect, or another doubt; inactive means no such curve, though single readings can be large; an effect the other way counts as inactive or inconclusive. Unless noted, on the % scale 0 is the no-effect control and ±100 the full control effect.

SMILES | Sfp inh | Mm-Cpn inhibitor | CCT chaperon mod | G9a block | PLK1 PBD block | VDR inhibitor
C/C(CC(=O)Nc1ccc(Cl)cc1C(F)(F)F)=N\NC(=O)c1ccccn1 | -18% | 3% | -1 | . | -7% | -16%
Cc1ccc(NC(=O)N2CCN3CCCCC3C2)cc1C (stereo not drawn) | . | . | . | 0%[59 µM] | . | 9%
O=C(CSc1ncccn1)Nc1ccc(N2CCOCC2)cc1 | -5% | -1% | -1 | -16% | -5% | -5%
O=C(Nc1ncnc2c1ncn2[C@@H]1O[C@@H]2COP(=O)(O)O[C@H]2[C@H]1O)c1ccccc1 | 2% | . | . | . | . | 7%
O=C(CCc1nnc(CCCCc2ccccc2)o1)NCCN1CCOC1=O | -17% | -7% | 2 | 22µM* | -5% | 3%
C=CCNC(=O)CSc1nnc(-c2cccs2)o1 | 25% | -3% | -2 | 1% | -4% | 4%
Cc1ccc(NC(=O)Cn2nnc(-c3nc(-c4ccncc4)no3)c2N)c(C)c1 | . | . | . | -6%[59 µM] | . | 17%
Cc1ccc(N2C(=O)c3ccc(C(=O)O)cc3C2=O)cc1C | -3% | 2% | 0 | -31%[59 µM] | -3% | 8%
Cn1c(CNC(=O)C2CCCCC2)cc2ccccc21 | 8% | 0% | 1 | -7% | -4% | -11%
COc1ccc(NC(=O)c2cc3c(CO)cnc(C)c3oc2=Nc2cccc(C)c2)c(OC)c1 | 9% | 2% | -37* | ? | 1% | 11%
Oc1ccc(/C=N/NC(=S)N2CCOCC2)cc1 | -1% | -5% | 2 | 50µM* | -5% | 7%
CC(C)c1cc(/C=C(\C#N)C(=O)NCCCc2ccccc2)cc(C(C)C)c1O | 25% | . | . | 10%[59 µM] | . | -4%
COc1cc(/C=N/NC(=O)c2cccc3ccccc23)cc(OC)c1OC | -9% | 0% | -2 | 25% | 30µM* | -15%
CCC(=O)[C@@]1(C)[C@H](C)C[C@@H]2[C@@H]3CCC4=CC(=O)C=C[C@@]4(C)[C@H]3[C@H](O)C[C@]21C | 24% | . | . | 12%[21.5 µM] | . | -7%
COc1cc(NC(=O)NC(C)c2c(-n3cccc3)sc3c2CCN(C)C3)cc(OC)c1 (stereo not drawn) | . | . | . | ? | . | 15%
O=C(CSc1n[nH]c(-c2ccco2)n1)N1c2ccccc2Sc2ccccc21 | ? | -3% | -1 | 50µM* | -18% | -7%
Cc1nn(Cc2ccccc2)c2c1C(c1ccc(Cl)cc1)C(C#N)=C(N)O2 (stereo not drawn) | 2% | -4% | 1 | ? | 27µM* | ?
O=C(C=Cc1ccccc1)c1ccc([N+](=O)[O-])cc1 | . | . | -2 | . | -21% | 10µM*
O=C(NCc1ccco1)c1cccc(Br)c1 | 71µM* | -1% | -4 | -7%[0.501 µM] | -5% | -12%
CCOC(=O)c1ccccc1NC(=O)COC(=O)CC(C)(C)CC1=NS(=O)(=O)c2ccccc2N1 | . | . | . | -2%[59 µM] | . | 17%
CSc1ccc(C(=S)N2CCCCCC2)cc1 | -21% | -4% | 0 | 32µM* | -24% | -16%
Cc1ccccc1NC(=O)CN1C(=O)COc2ccc(Cl)cc21 | 20% | -4% | 0 | 23% | 24µM* | -19%
Cc1ccc(/C=N/Nc2ccc(C(=O)O)cc2)s1 | -4% | -5% | 1 | 14µM* | -26% | 1%
COC(=O)/C=C/S(=O)(=O)c1ccc(NC(C)=O)cc1 | ? | -1% | 0 | 8.9µM* | -10% | -7%
CCCCOC(=O)n1c(=O)oc2ccccc21 | 11% | 1% | -5 | 7%[59 µM] | -6% | 10%
SMILES | Sfp inh | Mm-Cpn inhibitor | CCT chaperon mod | G9a block | PLK1 PBD block | VDR inhibitor
CC(=O)c1cccc(-n2c(=O)c3c4c(sc3n(CC(=O)c3ccc(Cl)cc3)c2=O)CN(C(C)=O)CC4)c1 | . | . | . | -15%[59 µM] | . | -2%
O=c1oc2ccccc2c(O)c1/C=N/c1ncccn1 | -13% | -1% | 0 | -38% | -11% | -14%
CCOC(=O)c1ccccc1NC(=O)N1CCN2CCCCC2C1 (stereo not drawn) | . | . | . | -11%[59 µM] | . | 5%
CCOc1ccc(C2C(C#N)=C(N)SC(N)=C2C#N)cc1OCC | ? | -8% | 1 | ? | 37% | -28%
CCOC(=O)c1ccc2c(c1)n(CC)c(/C=C/N(C)c1ccccc1)[n+]2CC | 14% | 1% | 2 | 18%[59 µM] | ? | -6%
CCN(CC)c1ccc(C2Nc3cccc4cccc(c34)N2)c(O)c1 | -14% | -1% | 1 | 32µM* | 5% | 13%
CCc1c(C)c(C#N)c2[nH]c3ccccc3n2c1=S | 79µM* | -7% | 0 | . | 13µM* | ?
O=C(O)CO | -1% | . | . | . | . | 2%
Cc1ccc(C(=O)NC(C)c2ccc3c(c2)OCO3)s1 (stereo not drawn) | 12% | 2% | 1 | -21% | 12µM* | ?
Cc1cc(C)nc(NC(=O)Cc2ccc([N+](=O)[O-])cc2)c1 | 8% | 0% | -34* | -2%[59 µM] | -4% | -15%
Cc1ccc(C(CC(=O)c2ccc(Cl)cc2)C(=O)O)cc1 (stereo not drawn) | 10% | 2% | -4 | 0% | 1% | -9%
COc1ccc(-n2nc(C(=O)Nc3cc(OC)c(OC)c(OC)c3)c(=O)n(C)c2=O)cc1 | . | . | . | 13%[59 µM] | . | 1%
CC1CCCN(Cc2c(O)ccc3c(=O)c(-c4ccccc4Cl)c(C(F)(F)F)oc23)C1 (stereo not drawn) | . | . | . | 13%[59 µM] | . | 2%
COc1ccccc1/C=N\Nc1ccccc1[N+](=O)[O-] | -18% | 3% | 0 | 7.9µM* | 1% | -4%
O=C(O)c1ccc(S(=O)(=O)/N=C2\C=C(Nc3ccccc3F)C(=O)c3ccccc32)cc1 | ? | -7% | -2 | 13µM* | 30µM* | 32µM*
CC1CCN(CC(=O)N2CCc3ccccc32)CC1 | 9% | 2% | 1 | 53% | 2% | 9%
CNC(=O)CO/N=C/c1ccc(N(C)C)cc1 | 17% | -1% | -4 | -40% | 6% | 6%
O=C(NCc1ccccc1)C(=O)Nc1nccs1 | -13% | -1% | 4 | 13µM* | -12% | -8%
Cc1nc2ccc(NC(=O)c3cc(Cl)ccn3)cc2s1 | -16% | -4% | 0 | 45µM* | -10% | 22%
CN(C)c1cccc(/C=C(\C#N)c2ccccc2)c1 | -6% | -1% | -4 | 45µM* | -4% | -15%
CCC(C(=O)O)n1ccc2cc(S(=O)(=O)N3CCCCC3)ccc21 (stereo not drawn) | . | . | . | 6%[59 µM] | . | -9%
O=C1c2ccccc2NC2(CCCCC2)N1c1ccc(O)cc1 | 17% | 0% | 0 | 2%[59 µM] | -1% | 7%
